From PMC9911399, “Two distinct binding modes provide the RNA-binding protein RbFox with extraordinary sequence specificity”
Where a chain is given by its changes, count along the chain named. The full ranking holds about 16,000 sequences; the median of “ka relative to ugcaugu” is about 0.096, and the highest 2% start at about 0.35. The sample as a whole holds a higher share of the highest values than the screen did.

T1: RBFOX1 RRM RbFoxmut (Fox-RRM*) (Homo sapiens, UniProt Q9NWB1 109-208, R118D;E147R;N151S;E152T)
T1 sequence: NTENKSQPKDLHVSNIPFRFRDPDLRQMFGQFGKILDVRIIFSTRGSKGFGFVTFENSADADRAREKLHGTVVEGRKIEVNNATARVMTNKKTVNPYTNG

B1: ACGAAGA (DNA:RNA)
RNA: GGGAGACCGGAAUUCAGAUUGUCCACGAAGAUUAAAUCCCGUCGUAGCCACCA
DNA 1: CAATCTGAATTCCGGTCTCCC
DNA 2: TGGTGGCTACGACGGGATT
B2: UUCGCAG (DNA:RNA)
RNA: GGGAGACCGGAAUUCAGAUUGUCCUUCGCAGUUAAAUCCCGUCGUAGCCACCA
DNA 1: CAATCTGAATTCCGGTCTCCC
DNA 2: TGGTGGCTACGACGGGATT
B3: GACGGCA (DNA:RNA)
RNA: B2 RNA with U25G, U26A, C29G, A30C, G31A
DNA 1: CAATCTGAATTCCGGTCTCCC
DNA 2: TGGTGGCTACGACGGGATT
B4: AUUGGAU (DNA:RNA)
RNA: B2 RNA with U25A, C27U, C29G, G31U
DNA 1: CAATCTGAATTCCGGTCTCCC
DNA 2: TGGTGGCTACGACGGGATT
B5: UGUUUUU (DNA:RNA)
RNA: B2 RNA with U26G, C27U, G28U, C29U, A30U, G31U
DNA 1: CAATCTGAATTCCGGTCTCCC
DNA 2: TGGTGGCTACGACGGGATT
B6: UGUUUGU (DNA:RNA)
RNA: B1 RNA with A25U, C26G, G27U, A28U, A29U, A31U
DNA 1: CAATCTGAATTCCGGTCTCCC
DNA 2: TGGTGGCTACGACGGGATT
B7: UGUGUUU (DNA:RNA)
RNA: B2 RNA with U26G, C27U, C29U, A30U, G31U
DNA 1: CAATCTGAATTCCGGTCTCCC
DNA 2: TGGTGGCTACGACGGGATT
B8: CUGUCGU (DNA:RNA)
RNA: B1 RNA with A25C, C26U, A28U, A29C, A31U
DNA 1: CAATCTGAATTCCGGTCTCCC
DNA 2: TGGTGGCTACGACGGGATT
B9: ACCUGUG (DNA:RNA)
RNA: B1 RNA with G27C, A28U, A29G, G30U, A31G
DNA 1: CAATCTGAATTCCGGTCTCCC
DNA 2: TGGTGGCTACGACGGGATT
B10: CUGUUGU (DNA:RNA)
RNA: B1 RNA with A25C, C26U, A28U, A29U, A31U
DNA 1: CAATCTGAATTCCGGTCTCCC
DNA 2: TGGTGGCTACGACGGGATT
B11: UGUCCGU (DNA:RNA)
RNA: B2 RNA with U26G, C27U, G28C, A30G, G31U
DNA 1: CAATCTGAATTCCGGTCTCCC
DNA 2: TGGTGGCTACGACGGGATT
B12: CCCUGUG (DNA:RNA)
RNA: B2 RNA with U25C, U26C, G28U, C29G, A30U
DNA 1: CAATCTGAATTCCGGTCTCCC
DNA 2: TGGTGGCTACGACGGGATT
B13: UGUGUGU (DNA:RNA)
RNA: B2 RNA with U26G, C27U, C29U, A30G, G31U
DNA 1: CAATCTGAATTCCGGTCTCCC
DNA 2: TGGTGGCTACGACGGGATT
B14: CUGUGUG (DNA:RNA)
RNA: B2 RNA with U25C, C27G, G28U, C29G, A30U
DNA 1: CAATCTGAATTCCGGTCTCCC
DNA 2: TGGTGGCTACGACGGGATT
B15: CUGUUUG (DNA:RNA)
RNA: B2 RNA with U25C, C27G, G28U, C29U, A30U
DNA 1: CAATCTGAATTCCGGTCTCCC
DNA 2: TGGTGGCTACGACGGGATT
B16: CUGUGUU (DNA:RNA)
RNA: B1 RNA with A25C, C26U, A28U, A29G, G30U, A31U
DNA 1: CAATCTGAATTCCGGTCTCCC
DNA 2: TGGTGGCTACGACGGGATT
B17: AAGACCU (DNA:RNA)
RNA: B1 RNA with C26A, A29C, G30C, A31U
DNA 1: CAATCTGAATTCCGGTCTCCC
DNA 2: TGGTGGCTACGACGGGATT
B18: GACUUGG (DNA:RNA)
RNA: B2 RNA with U25G, U26A, G28U, C29U, A30G
DNA 1: CAATCTGAATTCCGGTCTCCC
DNA 2: TGGTGGCTACGACGGGATT
B19: CCCAUAU (DNA:RNA)
RNA: B1 RNA with A25C, G27C, A29U, G30A, A31U
DNA 1: CAATCTGAATTCCGGTCTCCC
DNA 2: TGGTGGCTACGACGGGATT
B20: UUCGAGC (DNA:RNA)
RNA: B2 RNA with C29A, A30G, G31C
DNA 1: CAATCTGAATTCCGGTCTCCC
DNA 2: TGGTGGCTACGACGGGATT
B21: GAAGACC (DNA:RNA)
RNA: B1 RNA with A25G, C26A, G27A, A28G, G30C, A31C
DNA 1: CAATCTGAATTCCGGTCTCCC
DNA 2: TGGTGGCTACGACGGGATT
B22: CAAUUUU (DNA:RNA)
RNA: GGGAGACCGGAAUUCAGAUUGUCCCAAUUUUUUAAAUCCCGUCGUAGCCACCA
DNA 1: CAATCTGAATTCCGGTCTCCC
DNA 2: TGGTGGCTACGACGGGATT
B23: CUCUUGA (DNA:RNA)
RNA: B22 RNA with A26U, A27C, U30G, U31A
DNA 1: CAATCTGAATTCCGGTCTCCC
DNA 2: TGGTGGCTACGACGGGATT
B24: UUUGGCC (DNA:RNA)
RNA: B2 RNA with C27U, C29G, A30C, G31C
DNA 1: CAATCTGAATTCCGGTCTCCC
DNA 2: TGGTGGCTACGACGGGATT
B25: GACUCAA (DNA:RNA)
RNA: B2 RNA with U25G, U26A, G28U, G31A
DNA 1: CAATCTGAATTCCGGTCTCCC
DNA 2: TGGTGGCTACGACGGGATT
B26: UGUCGUG (DNA:RNA)
RNA: B2 RNA with U26G, C27U, G28C, C29G, A30U
DNA 1: CAATCTGAATTCCGGTCTCCC
DNA 2: TGGTGGCTACGACGGGATT
B27: UGUUGUG (DNA:RNA)
RNA: B22 RNA with C25U, A26G, A27U, U29G, U31G
DNA 1: CAATCTGAATTCCGGTCTCCC
DNA 2: TGGTGGCTACGACGGGATT
B28: UGUAGUG (DNA:RNA)
RNA: B2 RNA with U26G, C27U, G28A, C29G, A30U
DNA 1: CAATCTGAATTCCGGTCTCCC
DNA 2: TGGTGGCTACGACGGGATT
B29: CUGUGUC (DNA:RNA)
RNA: B22 RNA with A26U, A27G, U29G, U31C
DNA 1: CAATCTGAATTCCGGTCTCCC
DNA 2: TGGTGGCTACGACGGGATT
B30: UGUGUCG (DNA:RNA)
RNA: B2 RNA with U26G, C27U, C29U, A30C
DNA 1: CAATCTGAATTCCGGTCTCCC
DNA 2: TGGTGGCTACGACGGGATT
B31: UGUGUAG (DNA:RNA)
RNA: B2 RNA with U26G, C27U, C29U
DNA 1: CAATCTGAATTCCGGTCTCCC
DNA 2: TGGTGGCTACGACGGGATT
B32: UGUGUUG (DNA:RNA)
RNA: B2 RNA with U26G, C27U, C29U, A30U
DNA 1: CAATCTGAATTCCGGTCTCCC
DNA 2: TGGTGGCTACGACGGGATT
B33: CCCUGUC (DNA:RNA)
RNA: B22 RNA with A26C, A27C, U29G, U31C
DNA 1: CAATCTGAATTCCGGTCTCCC
DNA 2: TGGTGGCTACGACGGGATT
B34: UGUGUCU (DNA:RNA)
RNA: B22 RNA with C25U, A26G, A27U, U28G, U30C
DNA 1: CAATCTGAATTCCGGTCTCCC
DNA 2: TGGTGGCTACGACGGGATT

Each binder was assayed against T1, RBFOX1 RRM RbFoxmut (Fox-RRM*) (assay: EMSA; HiTS-Eq, 1 nM pool, 10 min; buffer printed only for the single-RNA assays: 10 mM Tris pH 7.5, 150 mM NaCl, 3.4 mM EDTA, 0.001% NP-40, 30 C). Settings: tags: His6 N-terminal (pET28a); label: 5' 32P.
In short: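 Purified RbFox RRM, wild type or mutant, was incubated for 10 min in 50 µL with 1 nM of a 5′-radiolabelled RNA pool carrying 7 randomized nucleotides, whose flanks were annealed to DNA oligonucleotides, over a series of increasing protein concentrations. Unbound RNA was resolved on 8% native PAGE, cut out, reverse-transcribed, barcoded by PCR and sequenced on an Illumina HiSeq 2500. Relative association constants were derived from changes in read counts for each RNA species versus the control reaction and normalised to the cognate motif.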

Binder	binding signal
B1	0.105 KA relative to UGCAUGU
B2	0.0914 KA relative to UGCAUGU
B3	0.149 KA relative to UGCAUGU
B4	0.0952 KA relative to UGCAUGU
B5	0.0878 KA relative to UGCAUGU
B6	0.549 KA relative to UGCAUGU
B7	0.115 KA relative to UGCAUGU
B8	0.138 KA relative to UGCAUGU
B9	0.139 KA relative to UGCAUGU
B10	0.166 KA relative to UGCAUGU
B11	0.147 KA relative to UGCAUGU
B12	0.138 KA relative to UGCAUGU
B13	0.366 KA relative to UGCAUGU
B14	0.388 KA relative to UGCAUGU
B15	0.75 KA relative to UGCAUGU
B16	0.14 KA relative to UGCAUGU
B17	0.0678 KA relative to UGCAUGU

Binder	binding signal
B18	0.129 KA relative to UGCAUGU
B19	0.0892 KA relative to UGCAUGU
B20	0.116 KA relative to UGCAUGU
B21	0.0506 KA relative to UGCAUGU
B22	0.0669 KA relative to UGCAUGU
B23	0.107 KA relative to UGCAUGU
B24	0.282 KA relative to UGCAUGU
B25	0.0967 KA relative to UGCAUGU
B26	0.193 KA relative to UGCAUGU
B27	0.29 KA relative to UGCAUGU
B28	0.682 KA relative to UGCAUGU
B29	0.436 KA relative to UGCAUGU
B30	0.253 KA relative to UGCAUGU
B31	0.196 KA relative to UGCAUGU
B32	0.383 KA relative to UGCAUGU
B33	0.194 KA relative to UGCAUGU
B34	0.131 KA relative to UGCAUGU
